Hits are enriched below; roughly 12% of the tested compounds scored in any of these assays.
PI5P4K alpha inh = qHTS for Inhibitors of phosphatidylinositol 5-phosphate 4-kinase (PI5P4K). Phosphatidylinositol 5-phosphate 4-kinase type-2 alpha (Homo sapiens), P48426. 330,000 tested, 1.2% active. max response, %. PI5P4Kalpha enzyme, ADP-Glo luminescence, 60 min; active compounds read low; active = max response of -50% or lower; inconclusive = between -30% and -50%; inactive = -30% or higher; note: value at the top dose of about 77 µM; % is set by controls: 0 for no effect and ±100 for the full control effect
Target sequence (P48426 whole entry, looked up): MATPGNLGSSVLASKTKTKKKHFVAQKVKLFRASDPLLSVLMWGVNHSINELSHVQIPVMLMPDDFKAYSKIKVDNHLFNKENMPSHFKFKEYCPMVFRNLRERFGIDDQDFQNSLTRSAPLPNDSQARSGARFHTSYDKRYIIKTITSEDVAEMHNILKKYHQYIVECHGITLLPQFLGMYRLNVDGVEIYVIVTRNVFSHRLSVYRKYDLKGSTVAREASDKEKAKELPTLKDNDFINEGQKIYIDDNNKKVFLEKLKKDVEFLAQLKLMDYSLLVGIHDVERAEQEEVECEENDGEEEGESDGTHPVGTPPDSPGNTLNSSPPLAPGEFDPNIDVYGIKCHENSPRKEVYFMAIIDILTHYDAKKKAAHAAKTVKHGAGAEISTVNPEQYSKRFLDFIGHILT
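Compounds were pin-transferred onto PI5P4Kalpha and substrate in HEPES pH 7.4 buffer with EGTA, CHAPS and 5% DMSO. ATP (5 microM final) started the reaction, which ran 60 minutes at room temperature before ADP-Glo detection.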
HP1b binding inh = HTS for Inhibitors of HP1-beta Chromodomain Interactions with Methylated Histone Tails; Chromobox protein homolog 1 (Homo sapiens), P83916; AlphaScreen HP1-beta / biotin-H3K9me3 peptide binding; Potency, µM (highest dose often 114 µM), for inactives: top-dose activity change, negative = inhibition, usual class: inhibitors; 390,000 tested, 0.56% active; note: potency is the fitted concentration of half-maximal effect; nearly all actives have a fitted effect of over 70% in size
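HP1-beta protein (50 nM final) preincubated 30 min at room temperature with biotinylated H3(1-18)K9me3 peptide (50 nM) in PBS pH 7.4, 0.01% Tween-20, then compound added for 30 min. AlphaScreen streptavidin donor/nickel chelate acceptor beads (10 ug/mL final), 30 min dark, luminescence read.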
BAZ2B inh = qHTS Assay for Inhibitors of BAZ2B. Bromodomain adjacent to zinc finger domain protein 2B (Homo sapiens), Q9UIF8. AlphaScreen BAZ2B-H3K14Ac peptide displacement. Potency, µM (titrated, usually from 114 µM), for inactives: top-dose activity change, negative = inhibition, hits mostly inhibitors. 360,000 tested, 4.4% active. AID 504333, 2011; note: potency is the fitted concentration of half-maximal effect; % is set by controls: 0 for no effect and ±100 for the full control effect; nearly all actives have a fitted effect of over 60% in size
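Inhibition is scored as reduced AlphaScreen emission. The BAZ2B/b-H3(5-23)K14Ac complex (50 nM each) in PBS pH 7.4, 0.01% Tween-20 meets compound (up to 110 uM) for 30 min at RT before bead addition.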
JMJD2A Tudor inh = qHTS Assay for Inhibitors of JMJD2A-Tudor Domain; Lysine-specific demethylase 4A (Homo sapiens), O75164; AlphaScreen JMJD2A-Tudor / H3K4me3 peptide binding; Potency, µM (top dose mostly 114 µM), without a hit: top-dose activity change, negative = inhibition, hits mostly inhibitors; 390,000 tested, 4.4% active; note: potency is the fitted concentration of half-maximal effect; % is set by controls: 0 for no effect and ±100 for the full control effect; nearly all actives have a fitted effect of over 50% in size
PLK1 PBD inh = qHTS for Inhibitors of PLK1-PDB (polo-like kinase 1 - polo-box domain): Primary Screen. Serine/threonine-protein kinase PLK1 (Homo sapiens), P53350. Plk1 PBD binding of FITC phosphopeptide, fluorescence polarization. Potency, µM, for inactives: max response, negative = inhibition, usual class: inhibitors. 360,000 tested, 2.8% active. AID 720504, 2013; note: potency is the fitted concentration of half-maximal effect; series mostly up to about 57 µM; % is set by controls: 0 for no effect and ±100 for the full control effect; nearly all actives have a fitted effect of over 65% in size
G9a block = qHTS Assay for Inhibitors of Histone Lysine Methyltransferase G9a; Histone-lysine N-methyltransferase EHMT2 (Homo sapiens), Q96KQ7; G9a H3K9 monomethylation, AlphaScreen, 2 h; Potency, µM (highest dose often 102 µM), for the others: at the highest dose activity, negative = inhibition, hits mostly inhibitors; 350,000 tested, 8.8% active; AID 504332, 2011; note: potency is the fitted concentration of half-maximal effect; % is set by controls: 0 for no effect and ±100 for the full control effect; nearly all actives have a fitted effect of over 75% in size
Target sequence (Q96KQ7 913-1193 limits assumed): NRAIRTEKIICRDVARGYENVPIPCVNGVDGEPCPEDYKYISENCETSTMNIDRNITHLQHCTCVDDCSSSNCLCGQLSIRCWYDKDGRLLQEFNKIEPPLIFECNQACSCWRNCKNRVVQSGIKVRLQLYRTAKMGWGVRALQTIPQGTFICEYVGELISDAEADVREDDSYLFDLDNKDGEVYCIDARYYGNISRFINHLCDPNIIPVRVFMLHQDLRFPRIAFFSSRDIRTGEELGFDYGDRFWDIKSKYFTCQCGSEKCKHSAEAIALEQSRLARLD
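Readings reflect AlphaScreen signal from monomethyl-H3K9 antibody detection. HMT at 20 nM; substrate b-H3K9 500 nM; cofactor SAM 20 uM; 2 h RT reaction; compounds tested as titrations in qHTS with 15 min preincubation.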
Numbers without * were called inactive; ? = inconclusive; nt = not tested or not shown; ! = not confirmed by another sample; [ ] = another dose, or the depositor's remark. Unless noted, calls come from the whole dose curve; as a rule, active = well fitted curve in the direction sought with a large enough effect; inconclusive = small, poorly fitted or top-dose-only effect, or another doubt; inactive = no such curve, though single readings can be large; an effect the other way counts as inactive or inconclusive.

SMILES	PI5P4K alpha inh	HP1b binding inh	BAZ2B inh	JMJD2A Tudor inh	PLK1 PBD inh	G9a block
CCOc1ccc(OCC)c(NC(=O)CN2CCN(CC(=O)NC(C)C)CC2)c1	-8	?	?	28µM*	-19%	nt
CS(=O)(=O)Cc1nc2ccccc2oc1=O	-5	20%	-22%	26%	2%	40µM*
Cc1cc(=O)c2ccccc2n1Cc1ccccc1	9	39%	0%	-6%	-11%	-33%
CCOC(=O)c1c(C)sc(-c2c(-c3ccc4c(c3)OCCO4)[nH]c3c2c(=O)n(C)c(=O)n3C)c1O	nt	63%	?	-7%	nt	10%[59 µM]
CCOc1ccccc1C1c2[nH]c3ccccc3c2C[C@H]2C(=O)N(C3CCN(Cc4ccccc4)CC3)CC(=O)N12 (stereo partly drawn)	-4	-12%	?	?	-10%	?
O=C(c1ccccc1)[C@@H]1[C@@H]2C(=O)N(c3ccc(F)cc3)C(=O)[C@@H]2C2CCCN21 (stereo partly drawn)	-9	-10%	-1%	?	-12%	nt
Cc1cc2c(s1)c1cnn(Cc3ccc(C(=O)O)cc3)c(=O)c1n2C	nt	nt	nt	-5%	nt	nt
C=CC(=O)N1c2ccccc2Sc2ccc(NC(=O)OCC)cc21	2	3%	nt	-5%	-26%	nt
CCN1CCN(c2cc3c(nn2)Oc2ccccc2N3C)CC1	1	15%	5%	12%	-1%	50µM*
C=CCNC(=S)N/N=C(\C)c1ccc(OC)cc1	-2	6%	?	-21%	-6%	24%[59 µM]
COc1cc(S(=O)(=O)NCc2ccccc2Cl)ccc1-n1cnnn1	5	32%	?	7%	-2%	13µM*
C=CCn1c(-c2ccc(Cl)cc2)c[nH]c1=S	nt	9%	-27%	25µM*	-6%	1.4µM*
COc1cccc(Cn2c(=O)n(-c3ccccc3C)c(=O)c3c2c2cc(C)ccc2n3C)c1	nt	45%	-20%	10%	nt	?
COc1ccccc1N1CCN(C(=O)c2cc3c(=O)n(C)c4ccccc4c3s2)CC1	nt	16%	nt	2%	nt	9%[59 µM]
O=C(CN1CCN(C(=O)c2cccc(S(=O)(=O)N3CCCC3)c2)CC1)Nc1cccc(F)c1	11	29%	14%	-12%	-3%	56µM*
Nc1cc(=O)nc(SCC(=O)Nc2ccc(F)cc2)n1-c1cccc(Cl)c1	nt	48%	-2%	-13%	nt	42%[59 µM]
O=C1c2ccccc2C(=O)N1CC#CCN1CCN(C(c2ccccc2)c2ccccc2)CC1	12	-6%	50µM*	?	-2%	?
CCn1c(CS(=O)Cc2ccc(Cl)cc2Cl)nnc1SCc1c(Cl)cccc1Cl (stereo not drawn)	nt	20%	8%	-24%	-8%	16µM*
NNC(=O)c1nn(-c2ccc(Cl)cc2)cc1O	?	-4%	-23%	-23%[11.4 µM]	17µM*	-15%
COc1cccc(-n2c(C)n[nH]c2=O)c1	0	33%	7%	9%	-4%	63%[59 µM]
CN(C(=S)NCCN1CCOCC1)C(c1ccccc1)c1ccccc1	0	?	50µM*	10µM*	?	20µM*
Cc1sc2ncnc(Sc3ccccc3C(=O)Nc3ccc(Br)cc3)c2c1C	0	?	27%	?	-19%	8.9µM*
CC(C)Cn1c(C(C)C)nc([N+](=O)[O-])c1Sc1ccc(Cl)cn1	0	29%	-8%	-12%[57.1 µM]	?	?
COC(=O)c1c[nH]n2c(=O)cc(CCl)nc12	nt	24%	?	79µM*	-2%	19%[59 µM]
CC(CCc1ccccc1)NC(=O)CNc1cccc([N+](=O)[O-])c1 (stereo not drawn)	1	7%	-1%	-32%	-11%	3%
SMILES	PI5P4K alpha inh	HP1b binding inh	BAZ2B inh	JMJD2A Tudor inh	PLK1 PBD inh	G9a block
Cc1ccc(C)n1N1C(=O)/C(=C\c2ccc(Cl)cc2)SC1=S	1	-68%	2.8µM*	40µM*	-9%	?
CCOC(=O)C1CCCN(Cc2nc3ccc([N+](=O)[O-])cc3c(=O)n2-c2ccc(OC)cc2OC)C1 (stereo not drawn)	0	-7%	-37%	?	-10%	40µM*
Cc1cn(S(=O)(=O)c2ccc(F)c(Cl)c2)cn1	nt	55%	-18%	-7%	nt	4%[59 µM]
O=C(/C=C(\O)c1ccccc1)c1ccccc1O	nt	nt	nt	nt	nt	-39%[2.33 µM]
CCS(=O)(=O)c1ncc(Cl)c(C(=O)Nc2ccccc2)n1	nt	41%	-4%	-13%	nt	?
CCCCOc1nc2ccccc2nc1C(C#N)C(=O)NC1CCCCC1 (stereo not drawn)	7	16%	12%	-1%[11.4 µM]	27µM*	31%
Cc1ccccc1OCC(O)Cn1c(N2CCCCC2)nc2c1c(=O)[nH]c(=O)n2C (stereo not drawn)	-5	25%	-21%	-21%	-12%	22%[59 µM]
O=S1(=O)C=C(Sc2nc3cc(Cl)ccc3o2)c2ccccc21	-17	-11%	-24%	?	6.7µM*	45µM*
Cc1ccccc1NC(=O)Cn1c(CCC(=O)O)ccc1-c1cccs1	7	10%	?	-17%	-7%	-36%
CCOc1ccc(NC(=O)C(C)n2c(=O)cc(-c3ccccc3)c3c(C)nn(C)c32)cc1 (stereo not drawn)	nt	15%	-8%	-13%	nt	3%[59 µM]
O=C(NCCN1CCC(n2c(=O)[nH]c3ccccc32)CC1)c1ccc(Cl)cc1Cl	3	nt	nt	nt	-7%	nt
COc1ccc(-n2c(Cc3cccn3C)nnc2SCC(=O)Nc2ccc(C)cc2C)cc1	-4	-5%	?	?	27µM*	45µM*
COc1ccc(CC(=O)Nc2ccc(OC)c(NC(=O)c3ccco3)c2)cc1	-2	31%	-5%	-9%	0%	50µM*
Cc1cccn2c(=O)cc(CSc3nnc(NC(=O)c4ccc(F)cc4)s3)nc12	nt	22%[57 µM]	7%	12%	nt	0%[59 µM]
O=C(c1nn2c(C(F)(F)F)cc(-c3ccco3)nc2c1Br)N1CCCc2ccccc21	2	1%	2%	-13%[57.1 µM]	-5%	18µM*
Cc1cc(C)nc(N/N=C2/CCSc3ccc(F)cc32)n1	4	30%	-18%	-40%	-6%	35µM*

Source: PubChem BioAssay
